A selection: hits, their analogues and other compounds. The true share with any hit is near 1.8%.
MEX-5 binding – MEX-5 zinc finger RNA-binding disruptors – biochemical, C. elegans, fluorescence polarization, MLPCN library, primary screen. MEX-5/FITC-TCR2 RNA binding; hits give low values. activity score (negative = inhibition of binding), % at 10 µM. actives 0.38% (n = 300,000). AID 1832, 2009;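 active means inhibition past about -25% in most replicates, and total fluorescence under double the plate's negative control median, limit read from the data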;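 further: 0% = DMSO and -100% = 5 µM competing unlabeled TCR2 RNA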
MLLE-PAM2 inh – inhibitors of PABP1 MLLE–PAM2 peptide binding, primary screen, biochemical, fluorescence polarization, FITC-PAM2, GST-MLLE; Polyadenylate-binding protein 1 (Homo sapiens), P11940; inhibition, % at 20 µM; actives 0.36% (n = 360,000); AID 588489, 2011; in the data active means inhibition above about 35%, passing the limit was not always enough;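 further: plate controls were DMSO wells with GST-MLLE for no effect and wells lacking GST-MLLE protein for full effect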
eIF4H FP inh – human eIF4H binding inhibitors, primary screen, translation initiation inhibitor project, biochemical, uHTS, fluorescence polarization. Eukaryotic translation initiation factor 4H (Homo sapiens), Q15056. eIF4H fluorescence polarization binding assay. inhibition, % at 35 µM. actives 0.94% (n = 290,000). AID 2012, 2009;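 further: calls also rest on retests at 20 µM and on dose response follow-up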
PABP polyA inh – PABP poly(A) RNA binding inhibitors, primary screen, biochemical, fluorescence polarization, uHTS. Polyadenylate-binding protein 1 (Homo sapiens), P11940. calls only at 35 µM. actives 1% (n = 290,000). AID 2014, 2009;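 further: calls also rest on retests at 20 µM and on dose response follow-up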
EBV gp42 inh – Epstein-Barr virus gp42 inhibitors, primary screen, biochemical, uHTS, fluorescence polarization | Glycoprotein 42 (Epstein-Barr virus (strain AG876)), Q1HVG2 | Fluorescence polarization binding assay, mP read-out | inhibition, % (tested at 21.74 µM) | actives 0.42% (n = 220,000) | AID 1085, 2008; in the data active means inhibition above about 50%
Target sequence (Q1HVG2 whole entry, looked up): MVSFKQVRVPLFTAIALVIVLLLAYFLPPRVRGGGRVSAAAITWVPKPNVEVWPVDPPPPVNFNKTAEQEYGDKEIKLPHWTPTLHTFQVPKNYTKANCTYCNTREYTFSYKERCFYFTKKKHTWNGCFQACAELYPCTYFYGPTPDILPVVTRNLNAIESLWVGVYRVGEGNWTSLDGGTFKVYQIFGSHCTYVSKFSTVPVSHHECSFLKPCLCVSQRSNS
* marks the source's active call; other numbers are inactive results; i = inactive; ? = inconclusive; · = no result shown; + = active, no number; ! = repeats disagree. Unless noted, how the calls were made is not given here.

SMILES	MEX-5 binding	MLLE-PAM2 inh	eIF4H FP inh	PABP polyA inh	EBV gp42 inh
CC(=O)NC(c1ccccc1)c1nc(-c2cccc(C(F)(F)F)c2)cs1 (stereo not drawn)	·	3	·	·	·
Cc1ccc(NC(=O)CN2C(=O)S/C(=C\c3ccc(OCC(=O)O)c(Br)c3)C2=O)cc1	2	29	26	i	·
COc1ccc(N2C(=O)C(Cl)=C(Nc3ccccc3O)C2=O)cc1	-34*	-29	-2	i	-17
O=C(CCC(=O)Nc1ccccc1Cl)NNC(=S)Nc1ccccc1C(F)(F)F	-2	26	1	i	·
COc1ccc(/C=C/c2nc3sc4c(c3c(=O)o2)CCC4)cc1	-30*	i	·	·	·
COC(=O)c1c(NC2=NS(=O)(=O)c3ccccc32)sc2c1CCC(C(C)(C)C)C2 (stereo not drawn)	·	8	·	·	·
CC(C)CC1NC(=O)c2cc3ccccc3cc2-n2c1nc1ccc(F)cc1c2=O (stereo not drawn)	·	-3	·	·	·
O=C1CCC/C1=c1\s/c(=C/c2cccnc2)c(=O)n1-c1ccccc1	·	-23	·	·	·
COc1ccc(C(=O)Oc2ccc[nH]c2=O)cc1	0	-11	8	i	-14
Cc1ccc([C@H]2C[C@H](O)[C@@H](n3cc(C4CC4)nn3)CN2C(=O)c2cccs2)cc1	·	-6	·	·	·
CCOC(=O)N1CCN(c2nc3ccccc3nc2C(C#N)S(=O)(=O)c2ccc(C)cc2)CC1 (stereo not drawn)	-35*	8	122*	+	5
Cc1cc(=O)c2cc3nc(-c4cccnc4)oc3c(Br)c2o1	-4	·	97*	+	15
COC(=O)c1ccccc1SC1CC(=O)N(c2ccccc2)C1=O (stereo not drawn)	0	30	0	i	-4
CN(C)CCCNCCCCNC(=O)/C=N/O	3	3	16	+	0
O=C(CCCN1C(=O)CCC1=O)Nc1ccc(Br)cc1F	0	-2	-4	i	10
Cc1ccc(C)c(-n2c3nc(=O)[nH]c(=O)c-3cc3cc([N+](=O)[O-])ccc32)c1	·	6	?	i	59*
O=c1c2ccccc2nc2ccc(NCc3ccco3)nn12	-2	81	43	+	20
CCCCC1=CC2=CC(=O)C(C)(OC(=O)CC)C(=O)C2=CN1Cc1ccccc1 (stereo not drawn)	-5	-20	36	i	-7
CN(C)c1ccc(Cl)cc1N	-11	-1	69*	i	-4
NC(=O)[C@@H]1CCCN1Cc1c(C(=O)N2CCc3ccccc3C2)nc2ccc(Cl)cn12	-32*	29	?	i	·
CN(C)c1ccc(/C=C(\C#N)C(=O)Nc2nc3c(s2)CCN(Cc2ccccc2)C3)cc1	-15	153	?	?	106*
COC(=O)C1=C(C)N(Cc2ccccc2)C(=NCCc2ccccn2)N[C@H]1c1cccc(F)c1	-3	-77	24*	+	·
Cc1nc(-n2[nH]c3c(c2=O)CCCC3)[nH]c(=O)c1Cc1ccccc1	-4	-96	?	+	-15
O=C(Nc1ccccc1)Nc1nnc([C@@H]2C[C@H](O)[C@@H](CO)O2)s1	·	-6	·	·	·
CCOC(=O)c1sc(=S)n(-c2ccc(F)c(F)c2)c1N	1	35	-4	i	-13
SMILES	MEX-5 binding	MLLE-PAM2 inh	eIF4H FP inh	PABP polyA inh	EBV gp42 inh
COC(=O)c1ccc(=O)c2nc3/c(=C/O)c(O)cc(=O)c3[nH]c12	·	6	85*	+	98*
COc1ccc(OC)c(NC(=O)c2ccc3c(=O)n(CCc4ccccc4)c(=S)[nH]c3c2)c1	0	-42	2	i	-2
Cc1cc(C(=O)CSc2nnc(N)s2)c(C)n1C1CC1	-1	18	·	·	·
CCN(CC)C(=O)C1=C(C)N(Cc2ccc(C(C)(C)C)cc2)C(=O)C(CC(=O)NCCCN(C)C)C1 (stereo not drawn)	·	-6	·	·	·
NC(=O)c1cccc(-c2ccnc3c2CC(C(=O)NCc2ccccc2)O3)c1 (stereo not drawn)	·	9	·	·	·
O=C(NCC(c1ccco1)N1CCCC1)c1sc2ccccc2c1Cl (stereo not drawn)	·	-6	85*	+	·
Cc1ccc(Nc2nnc(SCC(=O)NCCN3C(=O)CSC3=O)s2)cc1C	0	-83	-3	+	2
CC(C)CSC1=NSC2=NC(=O)/C(=C\c3coc4ccccc4c3=O)C(=N)N12	?	i	?	i	104*
Nc1ccn([C@@H]2O[C@H](C(=O)NCc3ccc4c(c3)OCO4)[C@@H](O)[C@H]2O)c(=O)n1	·	5	·	·	·

From PubChem BioAssay
